The list is not random: actives were taken first. Their share in the collection is about 20%.
Shiga inhibitor = blocks Shiga toxin action in Vero cells. inhibition, % at 38.7 µM. Vero cells, Shiga toxin protein synthesis inhibition reporter. 9.2% of 290,000 active; in the data active = inhibition mostly above about 28%, no sharp cut-off; inactive = mostly below about 43%; also: 0% is about no effect
HCMV inh = human cytomegalovirus inhibition. HFF cells, HCMV-luciferase reporter, 72 h; stronger effect = lower value. activity change, negative = inhibition, % at 57.5 µM. 4.5% of 410,000 active. AID 1259415; in the data active = activity change below about -60%; inconclusive = no clear call, values can overlap the other calls; inactive = above about -39%; also: % is scaled to controls: 0 for no effect and ±100 for the full control effect
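Two compound doses tested in HFFs infected with HCMV-luciferase, MOI 1 PFU/cell, 72 h at 37C. Lysate luminescence read with OneGlo; data normalized against buffer-only and 10uM Salinomycin inhibitor controls.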
Pf growth 96h = P. falciparum growth inhibition at 96 hour, primary screen for plastid delayed-death inhibitors | 6.9% of 320,000 active | P. falciparum luciferase reporter growth, 96 h | Potency, µM (doses to about 28.7 µM), for the others: at the highest dose activity change, negative = inhibition, hits mostly inhibitors; also: potency is read from the fitted curve at half-maximal effect; % is scaled to controls: 0 for no effect and ±100 for the full control effect
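Erythrocytes infected with luciferase-expressing P. falciparum were dispensed at 2% hematocrit and 0.05% parasitemia (final), then incubated with compounds 96 hours at 37 C in 5% CO2. Luminescence after detection reagent addition reported growth.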
Pf growth 48h = P. falciparum growth inhibition at 48 hours (one generation); P. falciparum luciferase growth in erythrocytes, 48 h; Potency, µM (top dose mostly 28.7 µM), for inactives: at the highest dose activity change, negative = inhibition, usual class: inhibitors; 5.9% of 310,000 active; also: potency is read from the fitted curve at half-maximal effect; % is scaled to controls: 0 for no effect and ±100 for the full control effect
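Luminescence readout; reporter = integrated firefly luciferase in P. falciparum. RBC culture at 2% hematocrit, 0.1% parasitemia final, 37 C/5% CO2; decreased signal taken as growth inhibition.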
Cycloheximide cs = counter-screen for Shiga toxin inhibitors: cycloheximide protein synthesis inhibition | cell reporter, cycloheximide protein synthesis inhibition counterscreen | max response, % | 12% of 300,000 active; in the data active = max response mostly above about 13%, no sharp cut-off; inactive = mostly below about 14%; also: read at 38.3 µM for the half of the compounds with a filed dose; 0% is about no effect
* = called active by the depositor; u = inconclusive; x = not tested or not shown; + = active, no number. Unless noted, calls follow the shape of the dose curve; as a rule, active = well fitted inhibition curve with a large enough effect; inconclusive = small, poorly fitted or top-dose-only effect, or another doubt; inactive = no such curve, though single readings can be large or run the other way.

SMILES	Shiga inhibitor	HCMV inh	Pf growth 96h	Pf growth 48h	Cycloheximide cs
CCOC(=O)C1=C(C)N(C)C(C)=C(C(=O)OCC)C1c1ccccc1	-13	-38	u	5.2µM*	-2
Cc1ccc(NS(=O)(=O)c2ccc(NC(=O)c3ccccc3C(=O)O)cc2)cc1C	x	-29	x	x	x
COc1ccccc1CNC(=O)c1ccc(NC(=O)CC2SC(N3CCCC3)=NC2=O)cc1 (centres undefined)	x	-6	x	x	x
CCC(C(=O)NCc1ccco1)N(C(=O)CNS(=O)(=O)c1ccc(C)cc1)c1ccccc1F (centres undefined)	0	11	-6%	u	-6
Cc1ccc(-n2c(C)cc(/C=C3/SC(=O)N(CC(=O)N4CCOCC4)C3=O)c2C)nc1	15	x	0%	-3%	6
COc1ccc(C(=S)N2CCOCC2)cc1OS(=O)(=O)c1ccccc1[N+](=O)[O-]	46	8	u	0%	28*
O=S(=O)(c1ccc(-c2csc(-c3cccnc3)n2)cc1)N1CCOCC1	-2	-64*	3%	u	11
Clc1ccc(SCc2cc(-c3ccc(Cl)cc3)on2)cc1	-21	-12	38%	-2%	-2
Cc1ccc(-c2nc(C(=O)NCCCN(C)C)cc3c2[nH]c2ccccc23)cc1	-3	-98*	9.3µM*	6.6µM*	-9
CCOc1ccc(NC(=O)CN(C)C(=O)/C=C/c2ccc(S(=O)(=O)N3CCCCCC3)cc2)cc1OCC	x	-4	-2%	u	x
CC(=O)C[C@H](O)CC(=O)[C@H]1OC(=O)CCCCCCCCc2ccccc21	x	-12	x	x	x
COc1cccc(N2C(=O)CN(Cc3cc(OC)c(OC)c(OC)c3)C2=S)c1	-3	-25	-9%	0.33µM*	-2
CCOC(=O)c1cc(C#N)c(SCc2cccc3ccccc23)nc1C	-8	-22	9.3µM*	x	-4
N#Cc1nc(-c2cccc(Cl)c2)oc1N1CCC(C(N)=O)CC1	-5	-17	u	u	8
C=Cn1c(P(=S)(N2CCOCC2)N2CCOCC2)cc2c1CCCC2	-9	-27	21%	12µM*	-5
CC(C)CN(C(=O)c1ccco1)c1nc2ccccc2s1	43	42	14%	u	+
COC(=O)c1ccc(NC(=O)CN(c2ccc(OC)cc2)S(C)(=O)=O)cc1	63*	24	3%	48%	53*
CC(C)Oc1ccc(C(=O)OCC(=O)NCCNC(=O)COC(=O)c2ccc(OC(C)C)cc2)cc1	-19	49	13µM*	u	-4
CCCCCN1CC(=O)N2[C@@H](Cc3c([nH]c4ccccc34)C2(C)C)C1=O	-13	-11	u	u	-4
CC(=O)Nc1cc(C)ns1	x	13	x	x	x
N#Cc1ccc(NC(=O)CN2C(=O)NC3(CCCC3)C2=O)cc1	-3	-2	22%	17%	-4
CCOC(=O)c1sc(Nc2nc3c(OC)cccc3s2)nc1C	81*	177	1%	-90%	50*
Cc1cc(C(=O)OCc2nc3ccccc3s2)c(C)o1	105*	-22	x	102%	53*
COc1ccc(CCN(C)C(=O)c2ccc3c(=O)n4c(nc3c2)CCCCC4)cc1OC	x	-2	x	x	x
CCCCOc1ccc(-c2cn3ccccc3n2)cc1[N+](=O)[O-]	103*	1	-45%	77%	62*
SMILES	Shiga inhibitor	HCMV inh	Pf growth 96h	Pf growth 48h	Cycloheximide cs
Cc1ccc(/C=C/C(=O)OCC(=O)N(C)c2c(N)n(Cc3ccccc3)c(=O)[nH]c2=O)o1	x	0	x	x	x
Cc1cccc(NC(=O)CSc2nc3ccccc3c(=O)n2C)c1C	x	-68*	x	x	x
COc1ccc(NC(=O)CSc2nc3ccccc3c(=O)n2CCCN2CCCCC2)c(OC)c1	-12	-29	9.3µM*	x	10
O=C(Cc1ccc(NC(=O)C2CCCN(C(=O)C3CCC3)C2)cc1)Nc1cccc(C(=O)N2CCCC2)c1 (centres undefined)	x	10	x	x	x
CCn1ccnc1CN(C)C(=O)c1ccc(OC2CCN(CCc3ccccc3)CC2)cc1	-8	-39	u	-20%	8
CCCN(CCC)CCCNC(=S)Nc1ccc2nc(N3CCN(CC)CC3)cc(C)c2c1	1	-26	-27%	4.1µM*	-4
Cc1ccccc1NC(=O)c1sc2nc(N3CCOCC3)c3c(c2c1N)CCCC3	22	u	u	u	19*
CCN(C(=O)c1ccc(S(C)(=O)=O)cc1)C12CC3CC(CC(C3)C1)C2	-5	-28	u	-19%	-1
CCS(=O)(=O)N(CC(=O)Nc1cccc2ccccc12)c1ccc(OC)cc1	x	8	-8%	-12%	x
Cc1cccc(Cn2c(=O)n(Cc3ccc(C(=O)NC4CCN(Cc5ccccc5)CC4)cc3)c(=O)c3ccccc32)c1	x	-2	x	x	x
Cc1cccc(CNc2ccc(S(=O)(=O)N3CCCCC3)cc2)c1	x	-29	u	u	x
CCCCOCCCN1CC(=O)N2[C@@H](Cc3c([nH]c4ccccc34)C2(C)C)C1=O	-3	9	9.3µM*	u	-3
CCOC(=O)c1c(C)oc2ccc(O)c(CN(C)C)c12	-7	20	-56%	-14%	-1
O=C(Nc1nc(-c2ccccn2)cs1)c1ccc(Br)s1	-4	-99*	x	u	10
CSCc1nc2scc(-c3ccccc3)c2c(=O)[nH]1	17	-24	12%	4%	7
CCCCOC(=O)C1=C(C)Nc2ncnn2C1c1cc(OC)ccc1OC (centres undefined)	-10	39	41%	8%	-3
COc1cc2c(cc1OC)C1(CCCCC1)CN(C)C2	-7	u	u	-12%	-8
Cc1ccc2nc(NC(=O)c3ccc4ncsc4c3)sc2c1	60*	14	89%	14%	33*
COc1ccc(NC(=O)c2cc(C)no2)cc1Cl	20	-33	3.7µM*	4.1µM*	12
CCS(=O)(=O)c1ccc(OC)c(N=Nc2ccc(O)c3ncccc23)c1	7	u	u	u	4
O=C(Nc1cccc(N2C(=O)C3CCCCC3C2=O)c1)c1ccccc1 (centres undefined)	-34	116	u	1%	-2
CCN(CC)C(=O)CSC(=Nc1ccccc1F)NC#N	73*	104	51%	85%	22*
COc1ccccc1NC(=O)Nc1cc(NC(=O)Nc2ccccc2OC)c(C)nc1C	-5	u	6.6µM*	u	-3
COc1cccc(C(NC(=O)c2ccccc2F)NC(=O)c2ccccc2F)c1	-2	5	u	13µM*	-3
COc1ccccc1-n1cc(C(=O)NCC(=O)N2CCN(c3ccccc3)CC2)c2ccccc2c1=O	50*	139	-2%	24%	30*
SMILES	Shiga inhibitor	HCMV inh	Pf growth 96h	Pf growth 48h	Cycloheximide cs
COc1ccc(CCC(=O)Nc2ccc(Cl)c(S(=O)(=O)N3CCCC3)c2)cc1	-3	-103*	u	9.3µM*	7
COc1ccccc1NS(=O)(=O)c1cccc(NC(=O)c2ccc3ccccc3n2)c1	76	-79*	u	-4%	17*
O=C1CN(C(=O)COC(=O)CCC(=O)c2ccc(Cl)cc2)c2ccccc2N1	x	-24	x	x	x
Cc1cc(OCc2nc3ccccc3s2)ccc1N	112*	113	415%	256%	59*
CC(C)C[C@H](NC(=O)c1nc[nH]c1C(=O)N1CCNCC1)C(=O)OCc1ccccc1	x	-30	0%	13%	x
CN(C)S(=O)(=O)c1ccc(N2CCCC2)c(C(=O)Nc2nc(-c3ccc(F)c(F)c3)cs2)c1	32	-8	10µM*	u	28*

Source: PubChem
